The results in this text go back to PubChem BioAssay AID1850 (Southern Research Specialized Biocontainment Screening …, 2009).

The campaign covered roughly 310,000 compounds. About 1,000 (0.32%) were called active. How the calls were made is not given here. Only a sample is shown. Measured potencies and affinities stand elsewhere.

This assay in a line: Inhibition of PhoP regulon, Salmonella typhi GFP reporter cells, confirmation, 4 h (AID 1850).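 Further: 0% = induced wells with vehicle and 100% = uninduced wells.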 Particulars: Salmonella Typhi PhoP-promoter GFP reporter, fluorescence, at 50 µM, active compounds read high.
In the case of `CCN1CCCC1CNC(=O)c1ccc(N2CCOCC2)c(NS(=O)(=O)c2ccc(OC)cc2)c1` (centres undefined), the inhibition (as a rule, the drop in the measured response relative to a control, in per cent) is 2.06% (inactive).
With `COc1ccc(CN2CN(C(C)C)CSC2=S)cc1` the figure was 16.3% (inactive); with `CCN1CSC(=S)N(Cc2ccccc2)C1`, -1.16% (inactive); with `NCCCC[C@@H]1NC(=O)c2cc([N+](=O)[O-])cc(I)c2SC[C@@H](C(=O)NCC(N)=O)NC(=O)CNC1=O`, -0.813% (inactive).
As to `COc1cc(CNCCCN2CCOCC2)ccc1OCC(=O)Nc1cccc(C(F)(F)F)c1`, the inhibition is 8.04% (inactive).
In the case of `CCOc1cc(CNCCCN2CCOCC2)ccc1OCC(=O)Nc1cccc2ccccc12`, the inhibition is 9.38% (inactive).
In the case of `CC(C)c1ccccc1NC(=O)C1CN(S(=O)(=O)c2ccccc2)CCN1S(=O)(=O)c1ccccc1` (centres undefined), the inhibition was -5.27% (inactive).
For `O=C(N/C(=C/c1cccnc1)C(=O)N1CCOCC1)c1ccccc1Cl`, the inhibition is 1.54% (inactive).
For the compound `C[n+]1c(-c2ccccc2)sc2ccccc21`, the inhibition is -0.28% (inactive).
In the case of `COc1ccc(C)cc1Nc1n[n+](-c2ccccc2)c(-c2ccc(N(C)C)cc2)s1`, the inhibition was -6.34% (inactive).
For `CCCCn1c(SCC(=O)Nc2cc(C)on2)nnc1-c1ccncc1`, the inhibition was 7.28% (inactive).
As to `Cc1ccc(C(=O)N/C(=C\c2ccco2)C(=O)N2CCCCC2)cc1`, the inhibition was 11.1% (inactive).
As for `CC(=O)C1=C(C)NC2=C(C(=O)c3ccccc32)C1c1ccccc1` (centres undefined), the inhibition is -9.36% (inactive).
For the compound `CC1=C(C#N)C(c2ccccc2)C2=C(N1)c1ccccc1C2=O` (centres undefined), the inhibition was -2.93% (inactive).
For the compound `COC(=O)C1=C(C)N(CC2CC2)C(=NCCN2CCOCC2)N[C@H]1c1ccccc1`, the inhibition was -21.7% (inactive).
As for `COc1cc(/C=N/NC(=O)c2ccncc2)ccc1OCC(=O)Nc1ccc(C)c(C)c1`, the inhibition was 8.17% (inactive).
`Cc1ccc(OCC(O)CNCc2ccc(F)cc2)cc1` (centres undefined): the inhibition is -1.28% (inactive).
As to `Cc1ccc(C(OCC(O)CNC(C)c2ccccc2)c2ccccc2)cc1` (centres undefined), the inhibition was -20.1% (inactive).
With `COc1ccccc1COCC(O)CNCCc1ccc(C(F)(F)F)cc1` (centres undefined) the figure was 5.56% (inactive).
Take `COc1ccc(C(OCC(O)CNCCc2ccccc2)c2ccc(OC)cc2)cc1` (centres undefined): the inhibition was -15.4% (inactive).
On to `COc1ccc2cc(CN(Cc3cccnc3)Cc3nnnn3Cc3ccccc3)c(=O)[nH]c2c1`, for which the inhibition is -1.66% (inactive).
Turning to `CCOC(=O)CSc1c(-c2ccc(Cl)cc2)[nH]c2ccccc12`, the inhibition was -5.57% (inactive).
`CC1(C)CC(=O)C=C(Nc2ccc(C(=O)O)c(O)c2)C1`: the inhibition was -4.27% (inactive).
For `N#C/C(=C\c1cn(CCOc2ccccc2)c2ccccc12)C(=O)NCc1cccs1`, the inhibition is -5.68% (inactive).
On to `COc1ccnc(Oc2ccc(C)cc2)c1C#N`, for which the inhibition is 5.63% (inactive).
With `Cc1ccc(C)c(SCC(=O)NCC(c2ccco2)N2CCCCC2)c1` (centres undefined) the figure was 19.8% (inactive); with `COc1ccc(NS(=O)(=O)c2cccc(C(=O)NNC(=O)c3cncc(Br)c3)c2)cc1`, 11.8% (inactive); with `COc1ccccc1N1CCN(C(=O)/C=C/c2cccs2)CC1`, -0.34% (inactive).
With `Cc1cc(NS(=O)(=O)c2ccc(NC(=O)Nc3cccc(C(F)(F)F)c3)cc2)no1` the figure was -2.04% (inactive); with `Cc1cc(NS(=O)(=O)c2ccc(NC(=O)Nc3ccccc3)cc2)no1`, -1.36% (inactive).
For the compound `CCN1c2ccccc2NC2C1C(C(C)=O)C(=O)N2c1ccc(Cl)cc1` (centres undefined), the inhibition is -5.05% (inactive).
In the case of `CCCN1C(=O)c2ccccc2NC1c1cc(OC)c(OC)c(OC)c1` (centres undefined), the inhibition is 4.01% (inactive).
With `COc1ccc(-c2[nH]ncc2-c2nc(C)cs2)c(O)c1` the figure was -0.79% (inactive).
Consider `Cc1cccc(OCC(O)Cn2c(=N)n(Cc3ccccc3)c3ccccc32)c1` (centres undefined), for which the inhibition is -11.7% (inactive).
Turning to `COc1ccc(OCC(O)Cn2c(=N)n(Cc3ccccc3)c3ccccc32)cc1` (centres undefined), the inhibition is 10.7% (inactive).
For `N=c1n(Cc2ccccc2)c2ccccc2n1CC(O)COc1ccccc1` (centres undefined), the inhibition is -2.26% (inactive).
For `Cc1ccc(OCC(O)Cn2c(=N)n(Cc3ccccc3)c3ccccc32)cc1` (centres undefined), the inhibition is -18.7% (inactive).
On to `Cc1ccn2cc(-c3cccc(NS(C)(=O)=O)c3)nc2c1`, for which the inhibition is -0.47% (inactive).
Consider `CN(C)c1cccc(C(=O)OCC(=O)Nc2ccccc2-c2ccccc2)c1`, for which the inhibition is -5.83% (inactive).
For the compound `Cc1ccc(OCCNC(=O)CCC(=O)N2CCOCC2)cc1`, the inhibition is 1.97% (inactive).
`CNCc1c(OCc2ccccc2)ccc2ccccc12`: the inhibition is 15.5% (inactive).
As for `CNCc1c(OCc2ccc(F)cc2)ccc2ccccc12`, the inhibition was 20.5% (inactive).
`Cc1cc(C)c2nc(C)cc(Nc3ccc(C(=O)NCCO)cc3)c2c1`: the inhibition is 1.42% (inactive).
For `COc1ccc2oc(C(=O)OCC(=O)N3CC(C)OC(C)C3)c(C)c2c1` (centres undefined), the inhibition is 1.14% (inactive).
On to `O=C1C=C(Nc2cccc3cccnc23)c2ccccc2C1=O`, for which the inhibition is 1.58% (inactive).
For the compound `O=C1C=C(Nc2ccccc2C(=O)O)c2ccccc2C1=O`, the inhibition was 8.73% (inactive).
With `Cc1ccc(NC2=CC(=O)C(=O)c3ccccc32)cc1` the figure was 5.69% (inactive); with `CCOC(=O)c1ccc(NC2=CC(=O)C(=O)c3ccccc32)cc1`, 0.12% (inactive); with `CS(=O)(=O)N(CC(=O)N1CCC(C(N)=O)CC1)C1CCCCC1`, -1.33% (inactive).
`CCOC(=O)Cc1csc(NC(=O)c2ccc3ncsc3c2)n1`: the inhibition is -6% (inactive).
Regarding `COc1ccc(-n2nc(C(=O)NCC(=O)NCc3ccccc3OC)c3ccccc3c2=O)cc1`, the inhibition is 8.47% (inactive).
With `OCCNc1nc(N2CCN(Cc3ccccc3)CC2)nc2ccccc12`, the inhibition was 1.64% (inactive).
Take `c1ccc(N2CCN(c3nc(NCc4ccco4)c4ccccc4n3)CC2)cc1`: the inhibition was 13.6% (inactive).
For `OCCN1CCN(c2nc(NCc3ccco3)c3ccccc3n2)CC1`, the inhibition is 3.47% (inactive).
With `c1ccc(CN2CCN(c3nc(N4CCOCC4)c4ccccc4n3)CC2)cc1` the figure was -3.61% (inactive); with `O=C(NC(=S)N1CCN(c2ccc([N+](=O)[O-])cc2)CC1)c1ccco1`, -9.69% (inactive).
Take `CCC1(c2ccccc2)NC(=O)N(CC(=O)Nc2nnc(C3CC3)s2)C1=O` (centres undefined): the inhibition is -9.36% (inactive).
Take `COc1ccc(OC)c2[nH]c(=O)c(CCNS(=O)(=O)c3ccc(C)cc3)cc12`: the inhibition was 7.93% (inactive).
Take `C#CCOCCOCCOCCNc1nc(N2CCN(C(=O)[C@H](Cc3ccc(O)cc3)n3cc([C@@H](N)C(C)CC)nn3)CC2)nc(N2CCN(C(=O)[C@H](Cc3cc4ccccc4[nH]3)n3cc([C@@H](N)CC(C)C)nn3)CC2)n1` (some centres undefined): the inhibition was 11% (inactive).
Take `C#CCOCCOCCOCCNc1nc(N2CCN(C(=O)[C@H]([C@@H](C)CC)n3cc([C@@H](N)Cc4ccc(O)cc4)nn3)CC2)nc(N2CCN(C(=O)[C@H](Cc3cc4ccccc4[nH]3)n3cc([C@@H](N)C(C)CC)nn3)CC2)n1` (some centres undefined): the inhibition is 17.7% (inactive).
For the compound `C#CCOCCOCCOCCNc1nc(N2CCN(C(=O)[C@H]([C@@H](C)CC)n3cc([C@@H](N)CC(C)C)nn3)CC2)nc(N2CCN(C(=O)[C@H](Cc3cc4ccccc4[nH]3)n3cc([C@@H](N)Cc4ccc(O)cc4)nn3)CC2)n1`, the inhibition is -29.1% (inactive).
With `C#CCOCCOCCOCCNc1nc(N2CCN(C(=O)[C@H](CCC(=O)O)n3cc(C(N)Cc4ccc(O)cc4)nn3)CC2)nc(N2CCN(C(=O)[C@H](Cc3cc4ccccc4[nH]3)n3cc(C(N)CC(C)C)nn3)CC2)n1` (some centres undefined) the figure was 5.34% (inactive); with `C#CCOCCOCCOCCNc1nc(N2CCN(C(=O)C(Cc3ccc(O)cc3)n3cc(C(N)CC(C)C)nn3)CC2)nc(N2CCN(C(=O)C(Cc3cc4ccccc4[nH]3)n3cc(C(N)C(C)CC)nn3)CC2)n1` (centres undefined), 18.1% (inactive).
On to `C#CCOCCOCCOCCNc1nc(N2CCN(C(=O)C(CCC(=O)O)n3cc(C(N)CC(C)C)nn3)CC2)nc(N2CCN(C(=O)C(Cc3cc4ccccc4[nH]3)n3cc(C(N)Cc4ccc(O)cc4)nn3)CC2)n1` (centres undefined), for which the inhibition was -1.42% (inactive).
In the case of `CCc1ccccc1NNC(=O)c1cc(C)on1`, the inhibition is -26.6% (inactive).
As for `Cc1cc(OCC(=O)N2CCC(C(=O)O)(c3ccccc3)CC2)c2c(C)c(C)c(=O)oc2c1`, the inhibition was 1.07% (inactive).
With `O=C(Cn1cnc2c(oc3ccccc32)c1=O)N1CCCc2ccccc21`, the inhibition was 1.66% (inactive).
Turning to `Cc1cc(NC(=O)c2cccc(S(=O)(=O)N3CC(c4ccccc4)CC3=O)c2)no1` (centres undefined), the inhibition is -38.2% (inactive).
For the compound `O=C1CC(C(=O)Nc2ccccc2)S/C(=N\NC(=O)c2ccccc2Cl)N1` (centres undefined), the inhibition is 21.9% (inactive).
As for `O=C(O)c1cc(C(F)(F)F)nc2c(C(F)(F)F)cccc12`, the inhibition is -2.04% (inactive).
With `OC(c1cc(C(F)(F)F)nc2c(Cl)cc(Cl)cc12)C1CCCCN1` (centres undefined) the figure was 0.54% (inactive); with `OC(c1cc(-c2ccc(C(F)(F)F)cc2)nc(C(F)(F)F)c1)C1CCCCN1` (centres undefined), -0.73% (inactive).
`COc1ccc(OC)c(C(O)C2CCCCN2)c1` (centres undefined): the inhibition was -3.76% (inactive).
Consider `COc1ccc(C2Cc3ccccc3C(=O)O2)cc1` (centres undefined), for which the inhibition was 7.74% (inactive).
Consider `CSCCC(NC(N)=O)C(=O)NCc1cccc(Cl)c1` (centres undefined), for which the inhibition is 3.4% (inactive).
With `CN(C(=O)c1ccco1)c1nc(-c2ccccc2)cs1` the figure was -0.59% (inactive); with `CN(C)C(=O)c1cn(-c2ccccc2)nc1-c1cc2ccccc2oc1=O`, -9.39% (inactive); with `Clc1ccc(/C=C/c2nc3ccccc3[nH]2)c(Cl)c1`, 7.7% (inactive).
In the case of `CSC1=NC(C)(C)C=C(/C=C/c2ccc(Cl)cc2Cl)N1`, the inhibition is 4.11% (inactive).
With `CC(c1ccccc1)N1CC(C(=O)NC2CCCC2)CC1=O` (centres undefined), the inhibition was -13.4% (inactive).
Consider `CCOC(=O)CC1(NC(=O)C2CCC(=O)N(Cc3ccccc3F)C2)CCCCC1` (centres undefined), for which the inhibition is -14.3% (inactive).
For `CN(C)CCCN(C(=O)c1ccco1)c1nc2c(F)cc(F)cc2s1`, the inhibition was 1.38% (inactive).
On to `CCn1cc(C(=O)O)c(=O)c2cc(F)c(N3CCN(C(=S)NC(=O)c4ccccc4Cl)CC3)cc21`, for which the inhibition was 11.6% (inactive).
With `CCn1cc(C(=O)O)c(=O)c2cc(F)c(N3CCN(C(=S)NC(=O)c4ccccc4Br)CC3)cc21` the figure was -18.1% (inactive).
